How the values were obtained:
Assay in all cases: DAPPL (digital affinity profiling via proximity ligation, sequencing); 10 mM Tris-HCl pH 7.5, 50 mM NaCl, 1 mM DTT, 4% glycerol, room temperature, 30 min; GST-TFs on glutathione beads, 16-mer random dsDNA library, 0.1% formaldehyde crosslink after washing; high values mean tight binding
Details in all cases: protein: recombinant; tags: N-terminal GST; dsDNA, one strand shown
[1] = target: T1, FLI1 (Homo sapiens, UniProt Q01543 1-452)
T1 sequence: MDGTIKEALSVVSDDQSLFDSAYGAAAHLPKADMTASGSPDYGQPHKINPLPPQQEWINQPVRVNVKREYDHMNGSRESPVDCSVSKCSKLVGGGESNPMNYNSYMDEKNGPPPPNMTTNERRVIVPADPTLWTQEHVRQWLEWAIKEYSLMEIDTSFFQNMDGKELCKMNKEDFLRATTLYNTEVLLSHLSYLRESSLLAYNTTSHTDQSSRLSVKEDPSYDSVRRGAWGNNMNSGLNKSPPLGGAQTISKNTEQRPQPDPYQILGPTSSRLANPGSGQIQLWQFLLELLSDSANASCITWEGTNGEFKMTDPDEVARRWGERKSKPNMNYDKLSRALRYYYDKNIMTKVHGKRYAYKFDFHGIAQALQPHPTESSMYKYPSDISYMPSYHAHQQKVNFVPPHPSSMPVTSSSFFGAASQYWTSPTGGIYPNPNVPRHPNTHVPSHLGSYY
Summary of the method: (§1)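 Human transcription factors fused to GST were expressed in yeast, captured on glutathione beads, given DNA barcodes and pooled with a GST-only negative control. Pools were incubated with 200 nmole of a 16-mer random double-stranded DNA library in Tris/NaCl/DTT/glycerol buffer at room temperature for 30 min. They were then washed, crosslinked with 0.1% formaldehyde, proximity-ligated (BsaI/T4 ligase, 1 h, 37 °C), PCR-amplified and sequenced on an Illumina NextSeq500. Binding signal is each 6-mer's read frequency for a factor divided by its frequency for the GST control.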

[2] = target: T2, ELK1 (Homo sapiens, UniProt P19419 1-428)
T2 sequence: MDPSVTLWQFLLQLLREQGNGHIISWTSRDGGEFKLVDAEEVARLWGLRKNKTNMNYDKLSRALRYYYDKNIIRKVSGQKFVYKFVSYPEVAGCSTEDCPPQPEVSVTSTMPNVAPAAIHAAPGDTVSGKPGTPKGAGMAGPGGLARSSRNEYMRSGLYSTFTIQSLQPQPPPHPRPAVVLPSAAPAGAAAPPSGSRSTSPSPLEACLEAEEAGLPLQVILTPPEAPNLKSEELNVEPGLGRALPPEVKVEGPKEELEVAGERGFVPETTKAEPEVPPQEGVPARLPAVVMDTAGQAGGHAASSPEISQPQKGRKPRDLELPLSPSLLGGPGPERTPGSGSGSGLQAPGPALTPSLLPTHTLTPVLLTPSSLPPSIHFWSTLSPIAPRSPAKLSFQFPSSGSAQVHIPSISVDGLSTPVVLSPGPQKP
Summary of the method: as §1

[3] = target: T3, GABPA (Homo sapiens, UniProt Q06546 1-454)
T3 sequence: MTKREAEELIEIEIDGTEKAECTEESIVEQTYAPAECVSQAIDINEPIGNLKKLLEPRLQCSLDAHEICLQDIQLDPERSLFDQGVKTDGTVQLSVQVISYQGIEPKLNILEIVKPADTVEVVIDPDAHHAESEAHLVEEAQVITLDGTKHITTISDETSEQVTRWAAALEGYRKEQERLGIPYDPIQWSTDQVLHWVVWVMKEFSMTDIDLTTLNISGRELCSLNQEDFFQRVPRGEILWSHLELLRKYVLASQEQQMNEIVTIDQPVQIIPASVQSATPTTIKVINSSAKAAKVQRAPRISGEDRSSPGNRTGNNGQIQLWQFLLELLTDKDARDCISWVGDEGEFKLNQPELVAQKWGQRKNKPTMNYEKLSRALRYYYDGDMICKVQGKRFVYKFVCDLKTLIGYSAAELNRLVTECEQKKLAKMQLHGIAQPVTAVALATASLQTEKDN
Summary of the method: as §1

[4] = target: ELF1 (Homo sapiens, UniProt P32519 1-619)
Summary of the method: as §1

[5] = target: T4, EHF (Homo sapiens, UniProt Q9NZC4 1-300)
T4 sequence: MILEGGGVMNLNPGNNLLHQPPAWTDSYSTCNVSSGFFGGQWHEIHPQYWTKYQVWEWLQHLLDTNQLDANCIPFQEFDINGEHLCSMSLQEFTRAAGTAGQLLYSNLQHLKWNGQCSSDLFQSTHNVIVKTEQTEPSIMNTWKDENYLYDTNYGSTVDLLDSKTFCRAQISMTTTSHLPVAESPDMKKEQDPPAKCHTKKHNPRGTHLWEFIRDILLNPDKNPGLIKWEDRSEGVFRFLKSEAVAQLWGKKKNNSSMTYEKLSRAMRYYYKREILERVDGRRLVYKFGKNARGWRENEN
Summary of the method: as §1

[6] = target: SPIB (Homo sapiens, UniProt Q01892 1-262)
Summary of the method: as §1

[7] = target: T5, ELK3 (Homo sapiens, UniProt P41970 1-407)
T5 sequence: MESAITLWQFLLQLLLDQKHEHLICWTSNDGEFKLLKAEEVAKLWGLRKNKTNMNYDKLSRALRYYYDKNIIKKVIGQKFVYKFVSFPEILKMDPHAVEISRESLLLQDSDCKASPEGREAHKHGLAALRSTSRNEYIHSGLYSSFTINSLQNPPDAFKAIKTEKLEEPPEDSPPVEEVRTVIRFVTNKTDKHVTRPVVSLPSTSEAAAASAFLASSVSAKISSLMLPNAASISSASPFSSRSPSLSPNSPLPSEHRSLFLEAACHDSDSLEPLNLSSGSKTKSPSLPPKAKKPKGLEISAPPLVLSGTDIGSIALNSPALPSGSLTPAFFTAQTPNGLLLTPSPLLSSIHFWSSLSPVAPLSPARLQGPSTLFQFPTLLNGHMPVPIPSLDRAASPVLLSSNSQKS
Summary of the method: as §1

[8] = target: T6, ELK4 (Homo sapiens, UniProt P28324-2 1-405)
T6 sequence: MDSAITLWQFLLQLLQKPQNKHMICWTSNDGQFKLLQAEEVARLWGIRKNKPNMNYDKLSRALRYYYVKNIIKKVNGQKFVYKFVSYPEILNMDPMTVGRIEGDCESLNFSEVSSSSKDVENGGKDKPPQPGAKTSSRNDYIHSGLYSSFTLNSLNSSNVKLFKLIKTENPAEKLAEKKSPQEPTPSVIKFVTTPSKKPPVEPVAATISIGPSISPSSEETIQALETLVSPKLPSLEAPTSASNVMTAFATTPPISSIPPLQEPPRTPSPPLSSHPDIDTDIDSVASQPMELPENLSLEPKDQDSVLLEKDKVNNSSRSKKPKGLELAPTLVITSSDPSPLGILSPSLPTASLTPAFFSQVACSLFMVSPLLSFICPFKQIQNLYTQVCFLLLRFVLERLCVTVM
Summary of the method: as §1

[9] = target: T7, ETV2 (Homo sapiens, UniProt O00321 1-342)
T7 sequence: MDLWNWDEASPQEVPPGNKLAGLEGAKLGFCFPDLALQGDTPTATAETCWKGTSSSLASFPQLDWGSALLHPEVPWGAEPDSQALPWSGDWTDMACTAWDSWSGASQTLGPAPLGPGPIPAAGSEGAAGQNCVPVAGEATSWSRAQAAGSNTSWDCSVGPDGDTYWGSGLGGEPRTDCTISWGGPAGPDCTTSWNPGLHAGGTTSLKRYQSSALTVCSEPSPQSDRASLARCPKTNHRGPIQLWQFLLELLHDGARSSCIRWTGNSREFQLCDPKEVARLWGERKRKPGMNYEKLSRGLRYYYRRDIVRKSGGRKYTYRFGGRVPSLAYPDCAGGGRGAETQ
Summary of the method: as §1

[10] = target: T8, ERF (Homo sapiens, UniProt P50548 1-548)
T8 sequence: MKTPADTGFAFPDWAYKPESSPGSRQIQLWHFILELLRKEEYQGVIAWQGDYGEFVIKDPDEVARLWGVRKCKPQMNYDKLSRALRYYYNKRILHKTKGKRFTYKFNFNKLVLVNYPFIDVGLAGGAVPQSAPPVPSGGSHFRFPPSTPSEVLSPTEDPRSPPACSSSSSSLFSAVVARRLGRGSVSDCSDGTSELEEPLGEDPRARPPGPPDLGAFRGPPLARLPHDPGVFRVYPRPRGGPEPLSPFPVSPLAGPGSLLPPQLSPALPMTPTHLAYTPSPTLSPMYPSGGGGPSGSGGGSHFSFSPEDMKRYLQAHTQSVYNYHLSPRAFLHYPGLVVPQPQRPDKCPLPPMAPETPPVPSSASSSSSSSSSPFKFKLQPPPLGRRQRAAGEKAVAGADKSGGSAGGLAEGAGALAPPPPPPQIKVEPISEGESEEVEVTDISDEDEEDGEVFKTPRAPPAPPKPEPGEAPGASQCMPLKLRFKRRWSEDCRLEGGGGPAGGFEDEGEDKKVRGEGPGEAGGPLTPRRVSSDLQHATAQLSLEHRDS
Summary of the method: as §1

[11] = target: T9, ETV3L (Homo sapiens, UniProt Q6ZN32 1-361)
T9 sequence: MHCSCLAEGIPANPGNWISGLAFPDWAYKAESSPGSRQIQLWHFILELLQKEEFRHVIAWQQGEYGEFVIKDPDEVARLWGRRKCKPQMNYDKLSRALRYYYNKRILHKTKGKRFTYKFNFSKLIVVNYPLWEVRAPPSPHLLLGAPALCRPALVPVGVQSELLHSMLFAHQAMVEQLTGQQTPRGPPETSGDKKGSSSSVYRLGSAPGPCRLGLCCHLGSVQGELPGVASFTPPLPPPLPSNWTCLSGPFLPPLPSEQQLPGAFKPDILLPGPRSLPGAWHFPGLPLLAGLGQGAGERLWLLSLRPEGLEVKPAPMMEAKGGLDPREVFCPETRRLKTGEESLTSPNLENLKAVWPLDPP
Summary of the method: as §1

[12] = target: T10, ETS2 (Homo sapiens, UniProt P15036 1-469)
T10 sequence: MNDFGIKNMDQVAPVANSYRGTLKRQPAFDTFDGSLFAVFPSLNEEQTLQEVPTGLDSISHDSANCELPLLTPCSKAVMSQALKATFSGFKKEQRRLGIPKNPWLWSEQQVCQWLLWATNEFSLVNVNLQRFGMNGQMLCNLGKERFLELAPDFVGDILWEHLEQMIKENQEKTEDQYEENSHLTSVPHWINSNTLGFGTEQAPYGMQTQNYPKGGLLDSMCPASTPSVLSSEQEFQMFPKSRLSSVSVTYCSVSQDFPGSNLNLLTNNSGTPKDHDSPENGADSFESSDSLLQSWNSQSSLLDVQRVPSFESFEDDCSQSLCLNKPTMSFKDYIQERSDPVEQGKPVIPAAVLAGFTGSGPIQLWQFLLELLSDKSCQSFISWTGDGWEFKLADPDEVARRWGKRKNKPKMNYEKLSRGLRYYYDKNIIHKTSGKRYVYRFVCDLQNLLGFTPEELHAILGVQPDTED
Summary of the method: as §1

[13] = target: T11, ETV7 (Homo sapiens, UniProt Q9Y603 1-341)
T11 sequence: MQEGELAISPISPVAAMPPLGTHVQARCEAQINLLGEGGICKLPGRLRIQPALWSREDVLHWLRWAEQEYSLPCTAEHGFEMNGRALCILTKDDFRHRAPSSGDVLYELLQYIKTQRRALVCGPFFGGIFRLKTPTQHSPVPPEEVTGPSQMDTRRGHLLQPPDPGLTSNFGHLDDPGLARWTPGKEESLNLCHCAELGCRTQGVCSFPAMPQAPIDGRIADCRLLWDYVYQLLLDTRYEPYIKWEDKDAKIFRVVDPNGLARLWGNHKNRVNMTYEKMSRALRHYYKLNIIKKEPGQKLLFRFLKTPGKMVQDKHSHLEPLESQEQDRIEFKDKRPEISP
Summary of the method: as §1

[14] = target: ETV6 (Homo sapiens, UniProt P41212 1-452)
Summary of the method: as §1

Sequence of ETV6 (P41212 whole entry): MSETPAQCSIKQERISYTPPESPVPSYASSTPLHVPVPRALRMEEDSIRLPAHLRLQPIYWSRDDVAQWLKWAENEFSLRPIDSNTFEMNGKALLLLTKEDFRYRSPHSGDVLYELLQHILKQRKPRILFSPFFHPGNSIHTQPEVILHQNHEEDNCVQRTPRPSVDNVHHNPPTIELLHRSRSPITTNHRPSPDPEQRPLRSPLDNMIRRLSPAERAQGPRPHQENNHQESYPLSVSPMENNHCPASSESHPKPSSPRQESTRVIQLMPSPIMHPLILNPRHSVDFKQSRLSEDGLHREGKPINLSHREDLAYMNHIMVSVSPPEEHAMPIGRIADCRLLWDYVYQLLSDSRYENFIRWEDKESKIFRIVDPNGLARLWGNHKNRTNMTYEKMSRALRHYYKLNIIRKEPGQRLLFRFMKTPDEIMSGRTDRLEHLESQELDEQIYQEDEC
Sequence of SPIB (Q01892 whole entry): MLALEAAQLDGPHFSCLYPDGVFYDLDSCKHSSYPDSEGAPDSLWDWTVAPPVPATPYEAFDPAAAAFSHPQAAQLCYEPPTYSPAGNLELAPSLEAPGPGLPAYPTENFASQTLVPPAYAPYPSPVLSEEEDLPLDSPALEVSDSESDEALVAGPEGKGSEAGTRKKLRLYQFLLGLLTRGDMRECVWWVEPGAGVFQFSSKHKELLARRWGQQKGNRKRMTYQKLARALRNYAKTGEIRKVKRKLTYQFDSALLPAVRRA
Sequence of ELF1 (P32519 whole entry): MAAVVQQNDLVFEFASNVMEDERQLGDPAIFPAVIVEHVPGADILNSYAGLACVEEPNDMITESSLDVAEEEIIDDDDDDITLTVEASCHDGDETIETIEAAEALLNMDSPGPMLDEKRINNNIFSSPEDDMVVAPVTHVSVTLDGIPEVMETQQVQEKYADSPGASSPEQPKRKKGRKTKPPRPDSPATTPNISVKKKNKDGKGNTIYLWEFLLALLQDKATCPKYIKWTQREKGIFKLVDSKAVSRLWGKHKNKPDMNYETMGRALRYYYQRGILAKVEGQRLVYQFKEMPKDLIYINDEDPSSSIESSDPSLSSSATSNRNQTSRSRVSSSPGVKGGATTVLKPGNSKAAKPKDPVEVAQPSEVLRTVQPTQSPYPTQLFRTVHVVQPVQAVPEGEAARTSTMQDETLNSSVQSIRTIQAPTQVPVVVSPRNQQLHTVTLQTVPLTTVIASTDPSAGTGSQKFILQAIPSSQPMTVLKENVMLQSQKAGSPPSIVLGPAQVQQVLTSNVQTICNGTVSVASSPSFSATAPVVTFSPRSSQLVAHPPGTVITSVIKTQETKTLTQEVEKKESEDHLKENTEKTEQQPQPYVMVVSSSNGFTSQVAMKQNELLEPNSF

GATTAA
binding signal [1]: 1.01 fold enrichment (6-mer frequency, TF over GST control)
binding signal [2]: 1.04 fold enrichment (6-mer frequency, TF over GST control)
binding signal [3]: 1.04 fold enrichment (6-mer frequency, TF over GST control)
binding signal [4]: 1.02 fold enrichment (6-mer frequency, TF over GST control)
binding signal [5]: 1.01 fold enrichment (6-mer frequency, TF over GST control)
binding signal [6]: 1.02 fold enrichment (6-mer frequency, TF over GST control)
binding signal [7]: 1.13 fold enrichment (6-mer frequency, TF over GST control)
binding signal [8]: 1.06 fold enrichment (6-mer frequency, TF over GST control)
binding signal [9]: 1.11 fold enrichment (6-mer frequency, TF over GST control)
binding signal [10]: 1.04 fold enrichment (6-mer frequency, TF over GST control)
binding signal [11]: 1.1 fold enrichment (6-mer frequency, TF over GST control)
binding signal [12]: 1.01 fold enrichment (6-mer frequency, TF over GST control)
binding signal [13]: 1.01 fold enrichment (6-mer frequency, TF over GST control)
binding signal [14]: 1.12 fold enrichment (6-mer frequency, TF over GST control)

Reference: PMC7862700, “An all-to-all approach to the identification of sequence-specific readers for epigenetic DNA modifications on cytosine”
